The text below walks through data of PubChem BioAssay (EPA / NIEHS).

Active and inactive are the calls of the source. How the source made its calls: active means hit-call score of the fitted dose curve at least 0.9, where 1 is the maximum; inactive means score below 0.9.

What all share (conditions): mRNA level, 48 h; actives raise or lower the signal
Read-out in test [1]: Glutathione S-Transferase (GSTA2), GSTA2 (gene 2939)
The experiment in a line: LTEA_HepaRG_GSTA2: Life Technologies and Expression Analysis (LTEA) Assay for Glutathione S-Transferase (GSTA2) using HepaRG (AID 2283497). An outline of the steps:
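qRT-PCR readout of GSTA2 transcript, normalized to three housekeeping genes, fitted bidirectionally against 0.5% DMSO baseline. Differentiated HepaRG cells received compound for 48 h at 8 concentrations (top 100 uM, half-log steps).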

Read-out in test [2]: Glutamate-cysteine ligase catalytic (GCLC), GCLC (gene 2729)
In words: LTEA_HepaRG_GCLC: Life Technologies and Expression Analysis (LTEA) Assay for Glutamate-cysteine ligase catalytic (GCLC) using HepaRG (AID 2283498). In a few lines: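 HepaRG, 48 h exposure, 8-pt half-log series from 100 uM, 0.5% DMSO vehicle; TaqMan qRT-PCR for GCLC mRNA, housekeeping-normalized; bidirectional curve fit vs DMSO baseline.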

Read-out in test [3]: growth arrest and DNA damage 45 (GADD45G), GADD45G (gene 10912)
In words: LTEA_HepaRG_GADD45G: Life Technologies and Expression Analysis (LTEA) Assay for growth arrest and DNA damage 45 (GADD45G) using HepaRG (AID 2283499). An outline of the steps: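 Gain or loss of GADD45G mRNA, quantified by TaqMan qRT-PCR against three housekeeping genes, is fitted in both directions relative to 0.5% DMSO. Human HepaRG cultures receive test chemical for 48 h at up to 100 uM.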

Read-out in test [4]: Glutamate-cysteine ligase regulatory (GCLM), GCLM (gene 2730)
The experiment in a line: LTEA_HepaRG_GCLM: Life Technologies and Expression Analysis (LTEA) Assay for Glutamate-cysteine ligase regulatory (GCLM) using HepaRG (AID 2283500). An outline of the steps: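 HepaRG, 48 h dosing, 100 uM top, half-log x8, 0.5% DMSO vehicle. Readout: GCLM mRNA by TaqMan qRT-PCR, housekeeping-normalized (ACTB/GAPDH/POLR2A). Curves fit bidirectionally vs DMSO baseline.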

Read-out in test [5]: Glutathione S-transferase M3 (GSTM3), GSTM3 (gene 2947)
The experiment in a line: LTEA_HepaRG_GSTM3: Life Technologies and Expression Analysis (LTEA) Assay for Glutathione S-transferase M3 (GSTM3) using HepaRG (AID 2283501). In a few lines: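 HepaRG, plated 48 h, then serum-free induction medium; test chemical 48 h, duplicate; 100 uM top, half-log x8, 0.5% DMSO. Read-out: GSTM3 mRNA (TaqMan qRT-PCR, Fluidigm array). Bidirectional fit vs DMSO.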

Read-out in test [6]: Heat shock 70 kDa protein 1 (HSPA1A), gene 3303
The experiment in a line: LTEA_HepaRG_HSPA1A: Life Technologies and Expression Analysis (LTEA) Assay for Heat shock 70 kDa protein 1 (HSPA1A) using HepaRG (AID 2283502). An outline of the steps:
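HepaRG, 48 h exposure, 8-pt half-log CRC from 100 uM in 0.5% DMSO, duplicates. Readout: TaqMan qRT-PCR of HSPA1A mRNA, housekeeping-normalized (ACTB/GAPDH/POLR2A). Bidirectional fit vs 0.5% DMSO baseline.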

Read-out in test [7]: Hypoxia-inducible factor 1-alpha (Homo sapiens) (UniProt Q16665)
In words: LTEA_HepaRG_HIF1A: Life Technologies and Expression Analysis (LTEA) Assay for Hypoxia-inducible factor 1 (HIF1A) Trancription factor using HepaRG (AID 2283503). An outline of the steps: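 Gain- or loss-of-signal HIF1A mRNA changes are fitted against a DMSO baseline. HepaRG cultures receive eight concentrations, highest 100 uM, for 48 h in serum-free induction medium with 0.5% DMSO.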

Read-out in test [8]: 3-Hydroxy-3-Methylglutaryl-CoA Synthase 2 (HMGCS2), HMGCS2 (gene 3158)
The experiment in a line: LTEA_HepaRG_HMGCS2: Life Technologies and Expression Analysis (LTEA) Assay for 3-Hydroxy-3-Methylglutaryl-CoA Synthase 2 (HMGCS2) using HepaRG (AID 2283504). In a few lines: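 HepaRG, plated 48 h then switched to serum-free induction media; cmpd 8-pt, max 100 uM, 1/2-log, 0.5% DMSO, n=2, 48 h. HMGCS2 mRNA by Fluidigm TaqMan qRT-PCR, ACTB/GAPDH/POLR2A norm; bidirectional fit vs DMSO.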

Read-out in another test: HGF (gene 3082)
In words: LTEA_HepaRG_HGF: Life Technologies and Expression Analysis (LTEA) Assay for Hepatocyte Growth Facto (HGF) using HepaRG (AID 2283505). An outline of the steps: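 Read-out is HGF transcript level by qRT-PCR, normalized to three housekeeping genes, fitted bidirectionally against 0.5% DMSO vehicle. Human HepaRG cells received test chemicals for 48 h at up to 100 uM.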

Read-out in test [9]: Insulin Like Growth Factor 1 (IGF1), IGF1 (gene 3479)
In words: LTEA_HepaRG_IGF1: Life Technologies and Expression Analysis (LTEA) Assay for Insulin Like Growth Factor 1 (IGF1) using HepaRG (AID 2283506). In a few lines:
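qRT-PCR readout of IGF1 mRNA, normalized to three housekeeping genes, after 48 h chemical exposure of HepaRG cells. Concentrations: 8-point half-log series, top 100 uM, 0.5% DMSO vehicle. Gain or loss fitted against DMSO baseline.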

Read-out in test [10]: Intercellular Adhesion Molecule 1 (ICAM1), ICAM1 (gene 3383)
The experiment in a line: LTEA_HepaRG_ICAM1: Life Technologies and Expression Analysis (LTEA) Assay for Intercellular Adhesion Molecule 1 (ICAM1) using HepaRG (AID 2283507). In a few lines: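 Readout is qRT-PCR mRNA level, normalized to three housekeeping genes and fitted bidirectionally against 0.5% DMSO vehicle. Human HepaRG cultures received compound for 48 h, top concentration 100 uM with half-log dilutions.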

Read-out in test [11]: Insulin-like growth factor-binding protein 1 (IGFBP1), IGFBP1 (gene 3484)
The experiment in a line: LTEA_HepaRG_IGFBP1: Life Technologies and Expression Analysis (LTEA) Assay for Insulin-like growth factor-binding protein 1 (IGFBP1) using HepaRG (AID 2283508). An outline of the steps:
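Thawed HepaRG cells are plated for 48 h, switched to serum-free induction medium, then dosed in duplicate for another 48 h (100 uM top, half-log steps). Lysates in RLT go to qRT-PCR, and gain or loss of signal is fitted relative to vehicle.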

Read-out in test [12]: Interleukin 6 (IL6), IL6 (gene 3569)
In words: LTEA_HepaRG_IL6: Life Technologies and Expression Analysis (LTEA) Assay for Interleukin 6 (IL6) using HepaRG (AID 2283509). In a few lines: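 qRT-PCR read-out of IL6 transcript, normalized to three housekeeping genes, after 48 h chemical exposure of HepaRG cells; 8-point half-log series, top 100 uM, 0.5% DMSO vehicle. Bidirectional curve fitting against DMSO baseline.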

Read-out in test [13]: Interleukin 6 Receptor (IL6R), IL6R (gene 3570)
The experiment in a line: LTEA_HepaRG_IL6R: Life Technologies and Expression Analysis (LTEA) Assay for Interleukin 6 Receptor (IL6R) using HepaRG (AID 2283510). In a few lines:
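HepaRG, 48 h exposure, 8-pt half-log series, top 100 uM, 0.5% DMSO vehicle, duplicates. Read-out: TaqMan qRT-PCR of IL6R transcript, housekeeping-gene normalized. Gain or loss fitted relative to DMSO baseline.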

Read-out in test [14]: Keratin 19 (KRT19), KRT19 (gene 3880)
The experiment in a line: LTEA_HepaRG_KRT19: Life Technologies and Expression Analysis (LTEA) Assay for Keratin 19 (KRT19) using HepaRG (AID 2283512). In a few lines:
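KRT19 transcript levels, measured by Fluidigm qRT-PCR against three housekeeping genes, are fitted for gain or loss of signal relative to DMSO. Human HepaRG cells receive test chemicals (top 100 uM, half-log steps, 0.5% DMSO) for 48 hours.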

Read-out in test [15]: JUN Transcription Factor, JUN (gene 3725)
In words: LTEA_HepaRG_JUN: Life Technologies and Expression Analysis (LTEA) Assay for JUN Transcription Factor using HepaRG (AID 2283513). In a few lines: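 HepaRG, 48 h exposure, 8-pt half-log series top 100 uM, 0.5% DMSO, duplicate. JUN mRNA by qRT-PCR (Fluidigm), housekeeping-normalized (ACTB/GAPDH/POLR2A); bidirectional curve fit vs DMSO baseline.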

Read-out in test [16]: Lipase C (LIPC), LIPC (gene 3990)
The experiment in a line: LTEA_HepaRG_LIPC: Life Technologies and Expression Analysis (LTEA) Assay for Lipase C (LIPC) using HepaRG (AID 2283514). In a few lines: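 HepaRG, 48 h exposure, 8-pt half-log series from 100 uM in 0.5% DMSO, duplicates. Readout: LIPC mRNA by Fluidigm qRT-PCR, housekeeping-normalized (ACTB/GAPDH/POLR2A). Gain or loss fitted bidirectionally against DMSO baseline.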

Read-out in test [17]: Lipoprotein lipase (LPL), LPL (gene 4023)
The experiment in a line: LTEA_HepaRG_LPL: Life Technologies and Expression Analysis (LTEA) Assay for Lipoprotein lipase (LPL) using HepaRG (AID 2283515). An outline of the steps: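 HepaRG, 48 h exposure, 8-pt half-log dilutions from 100 uM, 0.5% DMSO vehicle, duplicates; qRT-PCR (Fluidigm array) of LPL mRNA vs housekeeping genes; bidirectional curve fit relative to DMSO baseline.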

Read-out in test [18]: MicroRNA 122 (MIR122), gene 406906
The experiment in a line: LTEA_HepaRG_MIR122: Life Technologies and Expression Analysis (LTEA) Assay for MicroRNA 122 (MIR122) using HepaRG (AID 2283516). Further: the transcript read is the microRNA miR-122. An outline of the steps: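 qRT-PCR read-out (TaqMan, Fluidigm array), normalized to three housekeeping genes; HepaRG cells dosed 48 h at 8 concentrations up to 100 uM in 0.5% DMSO, duplicate; gain or loss fitted against DMSO baseline.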

Read-out in test [19]: Potassium channel subfamily K member 1 (KCNK1), KCNK1 (gene 3775)
The experiment in a line: LTEA_HepaRG_KCNK1: Life Technologies and Expression Analysis (LTEA) Assay for Potassium channel subfamily K member 1 (KCNK1) using HepaRG (AID 2283511). An outline of the steps:
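HepaRG, 48 h exposure, 8-pt half-log series top 100 uM, 0.5% DMSO vehicle, duplicates. Readout: KCNK1 transcript by qRT-PCR (Fluidigm array), housekeeping-normalized; bidirectional curve fit relative to DMSO baseline.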

Hypoxia-inducible factor 1-alpha (Homo sapiens), sequence (Q16665 whole entry, looked up): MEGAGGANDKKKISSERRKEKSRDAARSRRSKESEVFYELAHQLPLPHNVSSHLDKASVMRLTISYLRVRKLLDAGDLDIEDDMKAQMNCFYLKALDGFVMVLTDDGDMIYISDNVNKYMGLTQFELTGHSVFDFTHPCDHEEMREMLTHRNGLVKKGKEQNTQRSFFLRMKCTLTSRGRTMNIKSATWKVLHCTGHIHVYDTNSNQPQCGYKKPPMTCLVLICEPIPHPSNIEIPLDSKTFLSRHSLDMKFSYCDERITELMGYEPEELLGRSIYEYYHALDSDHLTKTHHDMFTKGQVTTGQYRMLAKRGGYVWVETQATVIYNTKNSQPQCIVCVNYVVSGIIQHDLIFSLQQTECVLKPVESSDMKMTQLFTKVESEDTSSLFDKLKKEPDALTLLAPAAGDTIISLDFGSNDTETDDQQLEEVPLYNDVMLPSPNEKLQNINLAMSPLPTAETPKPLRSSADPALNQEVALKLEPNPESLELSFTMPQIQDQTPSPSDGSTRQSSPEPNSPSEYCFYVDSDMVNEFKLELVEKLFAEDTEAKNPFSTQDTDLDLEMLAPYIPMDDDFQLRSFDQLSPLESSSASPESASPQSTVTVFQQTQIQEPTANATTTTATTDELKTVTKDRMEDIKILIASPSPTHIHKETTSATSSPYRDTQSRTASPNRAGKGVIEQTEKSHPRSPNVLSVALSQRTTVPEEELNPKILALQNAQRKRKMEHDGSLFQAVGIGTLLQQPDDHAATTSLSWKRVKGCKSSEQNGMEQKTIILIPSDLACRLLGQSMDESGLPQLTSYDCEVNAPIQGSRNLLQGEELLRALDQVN

Turning to `CCCCCCC(C=O)=Cc1ccccc1`, the call in [1], in [2], in test [3], in test [4], in test [5] and in test [6] was inactive. Further, the result (in [7]; in [8]; with HGF (gene 3082); in [9]; in test [10]; in [11]) was inactive. In addition, the compound was called inactive in test [12], in test [13], in test [14], in test [15], in test [16] and in [17]. Further, in [18], the outcome was inactive.

In the case of `N[C@@H](Cc1c[nH]c2ccccc12)C(=O)O`, the compound was called inactive in [1], in test [2], in [3], in [4], in test [5] and in test [6]. Also, the compound was classed as inactive (in [7]; in test [8]; with HGF (gene 3082); in test [9]; in [10]; in test [11]). For the same compound, the result in test [12], in test [13], in [14], in test [15], in test [16] and in test [17] was inactive. The result in test [18] was inactive.

`O=C(Oc1ccccc1)c1cccc(C(=O)Oc2ccccc2)c1`: the compound was classed as inactive in [1], in test [2], in [3], in [4], in test [5] and in test [6]. In addition, the result (in test [7]; in test [8]; in the test with HGF (gene 3082); in [9]; in test [10]; in [11]) was inactive. Also, the outcome in test [12], in test [13], in [14], in [15], in [16] and in test [17] was inactive. For the same compound, the result in [18] was inactive.

By AC50 is commonly meant the concentration giving half of the maximal activity seen. On to `CSc1ccc(Oc2ccc(S(N)(=O)=O)cc2CN(C)C)cc1C`, for which the outcome in test [1], in test [2], in test [4], in [5], in test [6] and in [7] was inactive. Besides, the compound was called inactive (with HGF (gene 3082); in [9]; in [10]; in test [13]; in test [15]; in [16]). In [18], the compound was classed as inactive. In addition, the AC50 was 50 µM (active) in test [3]; 63.9 µM (active) in [8]; 69.7 µM (active) in test [11]; 88.2 µM (active) in test [12]; 50 µM (active) in [14]; 77 µM (active) in test [17].

Turning to `C/C=C/c1ccc(OC)cc1`, the result in [1], in [2], in test [3], in [4], in test [6] and in [7] was inactive. Besides, the compound was classed as inactive (in test [8]; with HGF (gene 3082); in test [9]; in [10]; in test [11]; in test [12]). Moreover, the compound was called inactive in test [13], in test [14], in test [15], in [16], in test [17] and in test [18].

With `CCN(CC)CCOc1ccc(C(=C(Cl)c2ccccc2)c2ccccc2)cc1`, the AC50 in [1] was 78.6 µM (active); in [8], 29.2 µM (active); in test [9] it was 13.3 µM (active); in [10], 77.1 µM (active); in [11] it was 61.2 µM (active); in [12] it was 81.8 µM (active). Besides, the concentration at half-maximal activity (AC50) in [15] was 66.2 µM (active); in [16] it was 24.1 µM (active); in [17], 17.8 µM (active); in [18], 78.8 µM (active). Moreover, the call (in test [2]; in [3]; in test [5]; in [6]; in test [7]; with HGF (gene 3082)) was inactive. Moreover, the outcome in test [13], in test [19] and in test [14] was inactive.
